Activity calls are given as the source filed them. The calls were made as follows: active = hit-call score of the fitted dose curve at least 0.9, where 1 is the maximum; inactive = score below 0.9.
Each compound was assayed on catalase (CAT), CAT (gene 847) (assay: LTEA_HepaRG_CAT: Life Technologies and Expression Analysis (LTEA) Assay for catalase (CAT) using HepaRG (AID 2283452;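 as to AC50: TaqMan qRT-PCR signal normalized to ACTB GAPDH and POLR2A housekeeping genes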)). Details: mRNA level, 48 h; actives raise or lower the signal.
Procedure: LTEA_HepaRG is a cell based, multiplexed-readout assay that uses HepaRG, a human liver cell line, with measurements taken at 48 hours after chemical dosing on a 96-well plate.LTEA_HepaRG_CAT is one of 102 assay component(s) measured in the LTEA HepaRG cell culture assay. It is a marker of Oxidative Stress.Data from the assay component LTEA_HepaRG_CAT was analyzed into 1 endpoint. This assay endpoint, LTEA_HepaRG_CAT, was analyzed with bidirectional fitting relative to DMSO as the negative control and baseline of activity. Using a type of inducible reporter, measures of mRNA induction for gain or loss-of-signal activity can be used to understand regulation of transcription factor activity. To generalize the intended target to other relatable targets, this assay endpoint is annotated to the catalase intended target family, where the subfamily is oxidative stress.
A total of 1060 chemcials from the ToxCast library were tested in eight-point concentration-response experiments. Cell culture and cytotoxicity assays were conducted at Thermo Fisher Scientific's Custom Services facility (Madison, WI). A single lot of human HepaRG cells (Thermo Fisher Scientific, Frederick, MD) was used for the cell culture experiments. 96-well format collagen type I coated plates of human HepaRG cells were prepared using established methods. Briefly, cryopreserved HepaRG cells were thawed, plated at a density of approximately 100,000 cells/well in HepaRG Thaw, Plate, and General Purpose media (HPRG770, Thermo Fisher Scientific), and incubated for 48 hours. 0.5% DMSO was selected as vehicle control to balance the requisite need of DMSO in HepaRG cultures to maintain differentiation (for example, baseline metabolism, proportions of hepatocytes vs. cholangiocytes), while enabling further hepatic receptor pathway activation (for example, PXR and CAR) in response to chemical exposure. 48 hours after plating, the culture medium was replaced with HepaRG Serum-Free Incudtion Media. Cells were exposed to each test chemical in duplicate and maintained in CO2 incubators for another 48 hours. Chemical plates were thawed to room temperature and 200x concentrations of treatment groups were prepared. 8-point conentration-reponse curves were made with the highest exposure at 100 uM, followed by half-log dilutions, all in 0.5% DMSO. Each test plate contained variouse controls, induction positive controls (1mM phenobarbital), cytotoxicity positive controls ([…] aflatoxin B1), vehicle controls (0.5% DMSO), and total lysis controls (0.5% DMSO). Cell morphology images were taken using an Essen IncuCyte FLR automated microscope, with six 96-well plates imaged in about 24 minutes. Images were captured and exported and JPEG files. Spent culture media was transfered to black-well plates for the LDH assay, and remaining media was sorted at -80 C for later use. Cells were treated with RLT buffer and frozen until shipped for gene expression analysis. Total RNA was isolated from the cell suspension in 75 uL of Buffer RLT (Qiagen, Germantown, MD 20874) by Quintiles/Expression Analysis (Durham, NC) using a custom isolation procedure. Total RNA from each plate well was transferred to a preamplification plate. Fluidigm's 96.96 Dynamic ArrayTM (Fluidigm, Amsterdam, the Netherlands) technology was used for gene expression analyses by quantitative reverse transcription polymerase chain reaction (qRT-PCR, performed by Quintiles/Expression Analysis, Durham, NC)89. Standard TaqManTM Assays (Applied Biosystems/ThermoFisher Scientific, Foster City, CA) were used to assess the expression of 93 genes selected based on their selectivity and sensitivity to important hepatic receptors known to be modulated by environmental chemicals; importance in human hepatocyte functionality; and hepatotoxicity. […]
For `CCOC(=O)CC(CC(=O)OCC)(OC(C)=O)C(=O)OCC`, the outcome was “inactive”.
`CC(C)CC(C)(O)C#CC(C)(O)CC(C)C` (stereo not given) was tested, and the outcome was “inactive”.
In the case of `CCCN(C1CCN(C(=O)C2CCNCC2)CC1)[C@@H]1CCc2ccc(OC)cc2C1`, the AC50 is reported as 50.1 µM (active).
In the case of `COc1ccc(/C=C/S(=O)(=O)NC(=O)c2ccc(C)cc2Cl)cc1`, the outcome is reported as “inactive”.
For `C1N2CN3CN1CN(C2)C3`, the outcome was “inactive”.
`CCCCCCCCO` was tested, and the outcome was “inactive”.
For `CC(C)=CCCC(C)CCO` (stereo not given), the outcome was “inactive”.
With `CC(C)CCCCCCCOC(=O)CCCCC(=O)OCCCCCCCC(C)C` the outcome was “inactive”.
For `Cn1cnc([N+](=O)[O-])c1Sc1ncnc2nc[nH]c12`, the AC50 was 1.69 µM (active).
`Cn1c(=O)c2c(ncn2C)n(C)c1=O` was tested, and the outcome was “inactive”.
With `C=CC(=C)CCC=C(C)C` the outcome was “inactive”.
For `CCn1nc(Cc2ccccc2)cc1C1CCN(C[C@H]2C[C@H](N(C)[C@@H](C(=O)O)C(C)C)C[C@@H]2c2cccc(F)c2)CC1`, the outcome was “inactive”.
In the case of `O=C(O)CCN(C1(C(=O)NO)CCCC1)S(=O)(=O)c1ccc(Oc2ccc(F)cc2)cc1`, the outcome is reported as “inactive”.
`CN(C)c1ccc(Cc2ccc(N(C)C)cc2)cc1` was tested, and the outcome was “inactive”.
In the case of `CC(C)=CCC/C(C)=C/CO`, the outcome is reported as “inactive”.
In the case of `Nc1nc2ncc(CNc3ccc(C(=O)N[C@@H](CCC(=O)O)C(=O)O)cc3)nc2c(=O)[nH]1`, the outcome is reported as “inactive”.
In the case of `CC(=O)OCCC(C)C`, the outcome is reported as “inactive”.
In the case of `CC[C@H](C)C(=O)O[C@H]1C[C@@H](C)C=C2C=C[C@H](C)[C@H](CC[C@@H]3C[C@@H](O)CC(=O)O3)[C@H]21`, the outcome is reported as “inactive”.
`CCOCCOCCOCCO` was tested, and the outcome was “inactive”.
`COC(=O)c1c(Cl)c(Cl)c(C(=O)OC)c(Cl)c1Cl` was tested, and the outcome was “inactive”.
With `COCCOCCOCCOC` the outcome was “inactive”.
For `CC/C(=C\C(=N/O)C(N)=O)C(C)[N+](=O)[O-]` (stereo not given), the outcome was “inactive”.
In the case of `CC1(C)C(=O)N(Br)C(=O)N1Br`, the outcome is reported as “inactive”.
With `Cc1ccc(S(=O)(=O)O)cc1C` the outcome was “inactive”.
`O=C1CCCCCN1` was tested, and the outcome was “inactive”.
In the case of `O=C(O)c1cccc(Oc2ccccc2)c1`, the outcome is reported as “inactive”.
In the case of `COC(=O)c1ccccc1O`, the outcome is reported as “inactive”.
In the case of `On1ccccc1=S`, the outcome is reported as “inactive”.
In the case of `CCc1cc(SCc2sc(-c3ccc(C(F)(F)F)cc3)nc2CN2CCN(c3ccc(OC)cc3)CC2)ccc1OCC(=O)O`, the AC50 is reported as 93.7 µM (active).
In the case of `Nc1cccc(N)c1`, the outcome is reported as “inactive”.
`CCN(C(=O)c1cc(C)cc(OC[C@H](C)Nc2ccncc2)c1)C(C)C` was tested, and the AC50 was 33.8 µM (active).
In the case of `O=c1[nH]c2ccc(S(=O)CCN3CCC(Cc4ccc(F)cc4)CC3)cc2o1` (stereo not given), the AC50 is reported as 67.3 µM (active).
In the case of `O=C(O)c1cccc(N(Cc2cccnc2)c2ccc(OC(F)F)c(OC(F)F)c2)c1`, the outcome is reported as “inactive”.
In the case of `CC(C)=CCCC(C)=CC=O`, the outcome is reported as “inactive”.
In the case of `CCCC(=O)OCC`, the outcome is reported as “inactive”.
With `CC(=O)OC[C@H]1O[C@@](COC(C)=O)(O[C@H]2O[C@H](COC(C)=O)[C@@H](OC(C)=O)[C@H](OC(C)=O)[C@H]2OC(C)=O)[C@@H](OC(C)=O)[C@@H]1OC(C)=O` the outcome was “inactive”.
`C1=CCCC=CCCC=CCC1` was tested, and the outcome was “inactive”.
In the case of `COCCOc1cc2cc(C(=O)NC3CCN(C(C)C)CC3)n(CC(=O)Nc3ccc(Cl)cn3)c2cn1`, the AC50 is reported as 45 µM (active).
In the case of `O=C(O)CC(O)C(=O)O` (stereo not given), the outcome is reported as “inactive”.
For `CC(C)c1cccc(C(C)C)c1N1C(=O)c2ccc(O)cc2C1=O`, the outcome was “inactive”.

From PubChem BioAssay (EPA / NIEHS)
